Test [1] addresses Lysosomal acid glucosylceramidase (Homo sapiens) (UniProt P04062). Briefly: Glucocerebrosidase-p2 (AID 348; in the data active means potency below about 10 µM; further: potency means the concentration at half of the fitted maximal effect). Particulars: purified GBA, blue fluorogenic substrate, 40 min. The method in brief: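 Compounds titrated from 0.6 nM upwards against 0.2 nM enzyme in pH 5.9 citric acid/KH2PO4, taurocholate, tween-20; blue fluorogenic substrate 80 uM, 40 min room temperature, stopped and read Ex 365/Em 440 for AC50.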

Test [2] in a line: AP1 Signaling Pathway (AID 357; active means well fitted curve in either direction with a large enough effect, not every such curve was filed as active;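 further: ME-180 reporter cells stimulated with EGF at its EC50 level; on the % scale 0 is the no-effect control and ±100 the full control effect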). Conditions: ME-180 AP-1-bla reporter, EGF-induced, beta-lactamase ratio, 5 h; at 7.69 µM (top of the series) unless noted. The essentials:
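In this screen, ME-180 cells in Opti-MEM with 0.5% dialyzed FBS received EC50 EGF and compound titrations for 5 h. AP-1 reporter beta-lactamase was detected via CCF4 ratio, giving AC50 for positive and negative modulators.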

The target in test [3] is Cytochrome P450 1A2 (Homo sapiens) (UniProt P05177). Briefly: p450-cyp1a2 (AID 410; calls by dose curve; further: potency means the concentration at half of the fitted maximal effect). The essentials: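 Inhibition was calculated relative to 57 uM furafylline (full inhibition). The reaction used human CYP1A2 at 20nM with Luciferin-ME at its Km, 100uM, driven by an NADPH-regenerating system for 60 min at room temperature.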
Cytochrome P450 1A2 (Homo sapiens), sequence (P05177 whole entry, looked up): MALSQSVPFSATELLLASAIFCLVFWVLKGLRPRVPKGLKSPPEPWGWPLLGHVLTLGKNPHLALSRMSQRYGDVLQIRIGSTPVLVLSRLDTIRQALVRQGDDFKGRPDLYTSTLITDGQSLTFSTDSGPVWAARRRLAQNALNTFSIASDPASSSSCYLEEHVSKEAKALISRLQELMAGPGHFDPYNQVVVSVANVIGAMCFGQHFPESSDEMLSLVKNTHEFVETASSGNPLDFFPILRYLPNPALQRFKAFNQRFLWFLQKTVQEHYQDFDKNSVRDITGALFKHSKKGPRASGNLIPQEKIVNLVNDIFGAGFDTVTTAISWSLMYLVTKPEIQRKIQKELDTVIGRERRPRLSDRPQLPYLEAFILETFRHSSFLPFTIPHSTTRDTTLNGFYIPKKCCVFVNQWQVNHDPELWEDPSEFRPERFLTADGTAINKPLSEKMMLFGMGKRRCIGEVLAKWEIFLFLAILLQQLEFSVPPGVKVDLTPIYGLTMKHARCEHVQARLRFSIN
Test [4] in a line: NFAT Signaling Pathway (AID 444; active means well fitted curve in either direction with a large enough effect, not every such curve was filed as active;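 further: carbachol stimulus at about its EC50 of 1 µM final; on the % scale 0 is the no-effect control and ±100 the full control effect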). Particulars: Jurkat NFAT-bla M1, carbachol, beta-lactamase ratio, 5 h; at 7.69 µM (top of the series) unless noted. The essentials:
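Read-out: CCF4 FRET ratio (460 nm/530 nm) after 1 h RT dye loading, used for %activity and AC50 from titration series. Cells: Jurkat NFAT-β-lactamase/M1 line, treated with compound plus 1 uM carbachol for 5 h, 37 °C.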

The nature of test [5]: Stat Signaling Pathway (AID 446; active means well fitted curve in either direction with a large enough effect, not every such curve was filed as active;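 further: ME-180 cervical cancer cells given 40 pM IL-6 alongside compound; SIE-controlled beta-lactamase reporter measured as 460/530 nm FRET emission ratio; on the % scale 0 is the no-effect control and ±100 the full control effect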). Particulars: ME-180 SIE beta-lactamase reporter, IL-6 stimulated, 5 h; at 7.69 µM (top of the series) unless noted. The method in brief: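 ME-180 cells carrying a SIE-driven beta-lactamase reporter are stimulated with 40 pM IL-6 for 5 h at 37C in the presence of compound. The 460/530 nm FRET substrate ratio is read after 2.5 h at RT. Data are normalised to 300 pM IL-6 and to 125 nM JAK inhibitor controls.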

Test [6] addresses Glucocorticoid receptor (Homo sapiens) (UniProt P04150). As to the kind of experiment: GR-GFP Redistribution (AID 450;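 active means compounds whose dose series gives a full or clear partial fitted curve of increased nuclear translocation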; further: potency means the concentration at half of the fitted maximal effect). Conditions: U2OS GR-GFP nuclear translocation, laser cytometry, 2 h.
Test [7] has as its target Mitogen-activated protein kinase 10 (Mus musculus) (UniProt Q61831). As to the kind of experiment: JNK3 AlphaScreen Assay (AID 530; active means well fitted curve in either direction with a large enough effect, not every such curve was filed as active;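 further: kinase came from lysate of stimulated human HepG2 cells; signal reports phosphorylation of biotinylated GST-cJun 1-79 at Ser73 with 10 µM ATP; on the % scale 0 is the no-effect control and ±100 the full control effect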). The method in brief:
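Room-temperature AlphaScreen kinase assay; pre-activated HepG2 lysate as JNK3 source, biotin-GST-cJun(1-79) substrate, 10 uM ATP, compound 15 min preincubation.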
A general note: Alpha assays give light when donor and acceptor beads are brought close together.

In test [8] the target is 3',5'-cyclic-AMP phosphodiesterase 4B (Homo sapiens) (UniProt Q07343). Briefly: qHTS Assay for Inhibitors of PDE-IV (AID 607; active means well fitted activation curve with a large enough effect in the main read-out, with a control signal flat, not every such curve was filed as active; further: % of control where 0% means no effect). The essentials:
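HEK293 ACTOne cells with CNG channel (1000/well), endogenous PDE4; membrane potential dye, compounds up to 22.9 uM final. Fluorescence Ex 535/Em 590; RO 20-1724 (100 uM final) as reference.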
(In general: Quantitative high-throughput screening tests each substance at several concentrations.)

Test [9] has as its target Cytochrome P450 3A4 (Homo sapiens) (UniProt P08684). As to the kind of experiment: qHTS Assay for Activators of Cytochrome P450 3A4 (AID 885). Further: nearly all actives have a fitted effect of over 65% in size. The method in brief:
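Human CYP3A4 (20 nM) with Luciferin-PPXE at 25 uM (its KM) in 200 mM KPO4; 10 min compound preincubation, then NADPH regeneration and 60 min reaction at RT. Luciferin read by luminescence; normalized to 57 uM ketoconazole full inhibition.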

Test [10] concerns the target Cytochrome P450 2C19 (Homo sapiens) (UniProt P33261). Briefly: qHTS Assay for Inhibitors and Substrates of Cytochrome P450 2C19 (AID 899). Further: potency means the concentration at half of the fitted maximal effect; nearly all actives have a fitted effect of over 60% in size. The method in brief: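 5nM enzyme + 10uM Luciferin-H EGE (=KM), 50mM KPO4; cpd pin-transferred, 10 min 37C; NADPH regen, 60 min 37C; stopped w/ luciferin detection reagent, 20 min; luminescence. Normalized to 57uM ketoconazole (AC100).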

The target in test [11] is Dual specificity protein kinase CLK4 (Homo sapiens) (UniProt Q9HAZ1). As to the kind of experiment: qHTS Assay for Inhibitors of CDC-like Kinase 4 (ADP-FP Assay) (AID 1795). Further: nearly all actives have a fitted effect of over 60% in size. Further: potency means the concentration at half of the fitted maximal effect. The essentials:
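Inhibition of ADP formation by 6.25 nM Clk4 is measured using 1 uM ATP and 100 uM RS repeat peptide over one hour. Produced ADP displaces a fluorescent tracer from antibody, lowering polarization.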

Test [12] deals with Ubiquitin carboxyl-terminal hydrolase 1 (Homo sapiens) (UniProt O94782). Briefly: Inhibitors of USP1/UAF1: Pilot qHTS (AID 504865).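 Further: rhodamine fluorescence freed from ubiquitin-rhodamine substrate followed over time; top concentration of the series differs between compounds; on the % scale 0 is the no-effect control and ±100 the full control effect; nearly all actives have a fitted effect of over 35% in size.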 The essentials: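 Kinetic fluorescence assay: 1nM USP1/UAF1, 15 min compound preincubation, then 150nM Ub-Rho; 480/540 nm.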
Ubiquitin carboxyl-terminal hydrolase 1 (Homo sapiens), sequence (O94782 whole entry, looked up): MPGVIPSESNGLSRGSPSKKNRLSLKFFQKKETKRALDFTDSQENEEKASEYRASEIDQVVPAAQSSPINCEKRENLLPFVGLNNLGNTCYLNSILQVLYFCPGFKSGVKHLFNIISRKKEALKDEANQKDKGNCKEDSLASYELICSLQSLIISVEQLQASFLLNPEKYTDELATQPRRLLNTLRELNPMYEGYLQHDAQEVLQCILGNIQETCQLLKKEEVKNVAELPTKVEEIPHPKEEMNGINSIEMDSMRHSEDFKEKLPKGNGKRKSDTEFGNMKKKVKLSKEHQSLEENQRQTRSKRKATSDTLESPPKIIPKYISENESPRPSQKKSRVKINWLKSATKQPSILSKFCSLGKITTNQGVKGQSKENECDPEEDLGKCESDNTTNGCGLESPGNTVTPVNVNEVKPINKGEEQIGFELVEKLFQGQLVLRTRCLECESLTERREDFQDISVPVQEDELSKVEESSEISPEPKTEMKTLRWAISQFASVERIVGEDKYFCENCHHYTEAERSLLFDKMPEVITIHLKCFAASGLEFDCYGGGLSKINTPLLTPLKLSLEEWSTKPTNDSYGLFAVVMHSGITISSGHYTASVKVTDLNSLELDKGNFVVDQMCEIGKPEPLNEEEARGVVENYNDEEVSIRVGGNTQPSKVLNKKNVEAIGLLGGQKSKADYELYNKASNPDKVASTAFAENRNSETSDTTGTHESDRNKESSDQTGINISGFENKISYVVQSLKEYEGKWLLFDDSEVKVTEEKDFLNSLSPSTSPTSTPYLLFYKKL
Test [13] is described as follows: Primary qHTS for small molecule stabilizers of the endoplasmic reticulum resident proteome: Secreted ER Calcium Modulated Protein (SERCaMP) assay (AID 1508630). Further: on the % scale 0 is the no-effect control and ±100 the full control effect. The method in brief: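 GLuc-SERCaMP-expressing SH-SY5Y cells, pretreated 16 h with compound, are challenged with thapsigargin to empty ER calcium stores; after 4 h, coelenterazine is added directly to the medium and luminescence is imaged.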

Test [14] addresses Glucocorticoid receptor (Homo sapiens) (UniProt P04150). Briefly: GR-EFC Redistribution (AID 451; calls by dose curve; further: potency means the concentration at half of the fitted maximal effect). Particulars: CHO-K1 GR-EFC translocation, beta-gal luminescence, 2 h. The method in brief:
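Translocation of GR-ED fusion to nuclear EA restores b-gal, read by luminescence after 1 h room-temperature detection. Engineered CHO-K1 biosensor cells, 1,000/well, exposed 2 h at 37 C to titrations up to 46 uM final.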

The target in test [15] is Cytochrome P450 2C9 (Homo sapiens) (UniProt P11712). As to the kind of experiment: qHTS Assay for Inhibitors and Substrates of Cytochrome P450 2C9 (AID 883). Further: on the % scale 0 is the no-effect control and ±100 the full control effect; nearly all actives have a fitted effect of over 60% in size. The method in brief:
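Inhibition of CYP2C9 is scored as loss of luminescence, with 57uM sulphaphenazole defining 100% inhibition. Substrate Luciferin-H is used at 100uM, equal to its KM; enzyme at 10nM in 25mM KPO4, 60 min at 37C with NADPH regeneration.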

In test [16] the target is Cytochrome P450 3A4 (Homo sapiens) (UniProt P08684). Briefly: qHTS Assay for Inhibitors and Substrates of Cytochrome P450 3A4 (AID 884). Further: potency means the concentration at half of the fitted maximal effect; nearly all actives have a fitted effect of over 50% in size. The method in brief: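 20 nM human CYP3A4 with 25 uM Luciferin-PPXE (at KM) in 200 mM KPO4, preincubated 10 min with compound; NADPH regeneration started a 60 min RT reaction. Luciferin detected by luminescence, normalized to 57 uM ketoconazole as full inhibition.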
Cytochrome P450 3A4 (Homo sapiens), sequence (P08684 whole entry, looked up): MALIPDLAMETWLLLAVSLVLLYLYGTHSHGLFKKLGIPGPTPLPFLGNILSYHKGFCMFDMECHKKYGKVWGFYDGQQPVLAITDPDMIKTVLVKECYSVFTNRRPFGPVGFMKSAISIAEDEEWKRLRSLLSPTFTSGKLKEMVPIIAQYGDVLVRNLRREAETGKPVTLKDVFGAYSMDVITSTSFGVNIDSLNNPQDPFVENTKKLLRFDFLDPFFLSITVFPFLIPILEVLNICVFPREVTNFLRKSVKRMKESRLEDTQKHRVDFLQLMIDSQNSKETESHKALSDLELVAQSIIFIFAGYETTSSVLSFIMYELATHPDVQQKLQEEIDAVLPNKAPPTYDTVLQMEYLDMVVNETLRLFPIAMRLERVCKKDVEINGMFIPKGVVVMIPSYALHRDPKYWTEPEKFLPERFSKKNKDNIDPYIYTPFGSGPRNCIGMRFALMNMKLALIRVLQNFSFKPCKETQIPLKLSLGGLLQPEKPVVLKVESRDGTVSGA

The nature of test [17]: qHTS Assay for Identification of Small Molecule Agonists for Hypoxia Response Element Signaling Pathway (AID 914; active means well fitted activation curve with a large enough effect in the signal ratio, with a control signal flat, not every such curve was filed as active; the % refers to the signal ratio; further: % of control where 0% means no effect). Particulars: ME-180 (cervical carcinoma) HRE-bla reporter, beta-lactamase ratio, CoCl2, 17 h; activation: hits give high values. The method in brief:
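Cells were plated overnight, pin-dosed with compound in a titration series, co-stimulated with EC50 CoCl2 and incubated 17 hours at 37 degrees Celsius. CCF4 substrate was then loaded, and AC50 values came from the 460nm/530nm ratio.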

Seven molecules from PubChem BioAssay (NCATS) can be followed below.

Unmarked numbers belong to inactive results. Records with an inconclusive call do not appear. The source made the active and inactive calls. Unless noted, the call rests on the fitted dose curve; in most records, active means well fitted curve in the direction sought with a large enough effect; inconclusive means small, poorly fitted or top-dose-only effect, or another doubt; inactive means no such curve, though single readings can be large; an effect the other way counts as inactive or inconclusive.

Dual specificity protein kinase CLK4 (Homo sapiens), sequence (Q9HAZ1 whole entry, looked up): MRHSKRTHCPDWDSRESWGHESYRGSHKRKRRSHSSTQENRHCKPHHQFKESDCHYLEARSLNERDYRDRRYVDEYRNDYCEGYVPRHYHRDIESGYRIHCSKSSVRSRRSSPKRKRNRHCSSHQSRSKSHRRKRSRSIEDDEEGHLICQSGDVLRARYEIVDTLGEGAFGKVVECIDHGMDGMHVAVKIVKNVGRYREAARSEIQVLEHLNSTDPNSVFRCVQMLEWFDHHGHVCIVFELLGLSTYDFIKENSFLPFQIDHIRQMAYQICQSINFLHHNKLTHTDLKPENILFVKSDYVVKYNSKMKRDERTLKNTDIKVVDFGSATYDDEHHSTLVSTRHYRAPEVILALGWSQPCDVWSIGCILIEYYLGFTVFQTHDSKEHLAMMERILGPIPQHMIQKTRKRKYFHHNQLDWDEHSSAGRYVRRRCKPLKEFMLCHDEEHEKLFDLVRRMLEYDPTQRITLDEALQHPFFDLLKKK
3',5'-cyclic-AMP phosphodiesterase 4B (Homo sapiens), sequence (Q07343 whole entry, looked up): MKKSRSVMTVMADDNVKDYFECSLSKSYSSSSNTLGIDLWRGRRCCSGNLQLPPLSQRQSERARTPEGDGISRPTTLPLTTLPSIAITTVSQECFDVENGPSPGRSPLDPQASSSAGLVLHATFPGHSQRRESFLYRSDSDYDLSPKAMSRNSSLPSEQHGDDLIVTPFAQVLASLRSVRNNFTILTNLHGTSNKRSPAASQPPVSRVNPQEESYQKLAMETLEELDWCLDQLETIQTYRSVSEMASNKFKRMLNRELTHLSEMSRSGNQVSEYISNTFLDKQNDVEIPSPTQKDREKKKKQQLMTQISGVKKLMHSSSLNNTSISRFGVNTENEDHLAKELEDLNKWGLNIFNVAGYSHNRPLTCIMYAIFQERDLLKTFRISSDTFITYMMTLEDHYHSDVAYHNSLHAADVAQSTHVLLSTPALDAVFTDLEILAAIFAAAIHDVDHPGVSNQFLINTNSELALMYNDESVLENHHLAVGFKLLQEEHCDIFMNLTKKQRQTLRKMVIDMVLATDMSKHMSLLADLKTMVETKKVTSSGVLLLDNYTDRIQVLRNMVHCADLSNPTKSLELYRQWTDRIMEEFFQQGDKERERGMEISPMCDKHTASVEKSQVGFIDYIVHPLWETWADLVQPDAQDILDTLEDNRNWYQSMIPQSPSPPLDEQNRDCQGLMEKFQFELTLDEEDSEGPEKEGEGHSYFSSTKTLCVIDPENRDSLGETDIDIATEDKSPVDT
Lysosomal acid glucosylceramidase (Homo sapiens), sequence (P04062 whole entry, looked up): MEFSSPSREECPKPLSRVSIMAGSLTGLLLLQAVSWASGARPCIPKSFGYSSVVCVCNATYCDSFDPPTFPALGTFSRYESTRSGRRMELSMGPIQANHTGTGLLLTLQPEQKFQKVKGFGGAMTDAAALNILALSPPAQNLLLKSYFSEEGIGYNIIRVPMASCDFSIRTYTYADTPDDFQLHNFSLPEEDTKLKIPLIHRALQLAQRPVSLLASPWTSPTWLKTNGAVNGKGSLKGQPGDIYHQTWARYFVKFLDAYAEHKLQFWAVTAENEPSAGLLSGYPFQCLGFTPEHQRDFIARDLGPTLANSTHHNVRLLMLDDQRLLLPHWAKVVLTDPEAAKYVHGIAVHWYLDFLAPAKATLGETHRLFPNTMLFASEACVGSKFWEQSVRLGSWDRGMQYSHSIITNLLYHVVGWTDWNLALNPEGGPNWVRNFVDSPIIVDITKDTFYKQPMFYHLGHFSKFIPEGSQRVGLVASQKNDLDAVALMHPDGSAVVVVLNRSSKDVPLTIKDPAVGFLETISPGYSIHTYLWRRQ
Glucocorticoid receptor (Homo sapiens), sequence (P04150 whole entry, looked up, the tested form may be a part): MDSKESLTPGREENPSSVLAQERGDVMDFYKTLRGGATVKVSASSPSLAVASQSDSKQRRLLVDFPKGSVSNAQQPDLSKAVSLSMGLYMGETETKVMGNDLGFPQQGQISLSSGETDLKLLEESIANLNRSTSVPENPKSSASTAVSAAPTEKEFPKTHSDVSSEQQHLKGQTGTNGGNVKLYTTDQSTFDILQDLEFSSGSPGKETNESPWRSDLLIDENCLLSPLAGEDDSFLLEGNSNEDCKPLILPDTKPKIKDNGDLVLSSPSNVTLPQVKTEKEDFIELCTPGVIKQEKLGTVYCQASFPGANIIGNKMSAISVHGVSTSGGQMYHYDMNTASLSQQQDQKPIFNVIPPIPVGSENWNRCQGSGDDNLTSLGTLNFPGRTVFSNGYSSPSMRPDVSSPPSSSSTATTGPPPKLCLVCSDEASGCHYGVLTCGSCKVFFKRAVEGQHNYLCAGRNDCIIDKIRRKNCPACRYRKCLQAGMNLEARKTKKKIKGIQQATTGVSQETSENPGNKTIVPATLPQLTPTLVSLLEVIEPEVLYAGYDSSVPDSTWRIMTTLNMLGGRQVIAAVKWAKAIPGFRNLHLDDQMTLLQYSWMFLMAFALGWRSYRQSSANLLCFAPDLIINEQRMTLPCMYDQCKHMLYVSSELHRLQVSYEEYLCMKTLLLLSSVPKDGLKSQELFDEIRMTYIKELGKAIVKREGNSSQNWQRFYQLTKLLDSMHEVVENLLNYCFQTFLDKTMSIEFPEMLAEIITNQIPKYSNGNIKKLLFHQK
Cytochrome P450 2C19 (Homo sapiens), sequence (P33261 whole entry, looked up): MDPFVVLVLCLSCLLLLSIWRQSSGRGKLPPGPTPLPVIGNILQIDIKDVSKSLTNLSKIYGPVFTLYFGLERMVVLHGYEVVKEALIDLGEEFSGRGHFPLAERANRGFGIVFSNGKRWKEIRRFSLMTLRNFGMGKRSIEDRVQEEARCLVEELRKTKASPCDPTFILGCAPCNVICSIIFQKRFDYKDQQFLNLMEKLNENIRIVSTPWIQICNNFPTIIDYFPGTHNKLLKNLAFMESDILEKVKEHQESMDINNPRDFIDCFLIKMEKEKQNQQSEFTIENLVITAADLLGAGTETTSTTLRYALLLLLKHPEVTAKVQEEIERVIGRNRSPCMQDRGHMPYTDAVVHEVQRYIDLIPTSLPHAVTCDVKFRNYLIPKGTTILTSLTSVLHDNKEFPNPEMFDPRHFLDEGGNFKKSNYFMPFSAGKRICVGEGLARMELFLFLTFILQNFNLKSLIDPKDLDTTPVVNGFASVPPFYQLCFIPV

As for `CS(=O)(=O)Nc1cccc(-c2cncnc2NCc2cccnc2)c1`, the Potency in [1] was greater than 11.4 µM; in test [3], 15.8 µM (active); in test [6] it was greater than 46 µM; in test [10] it was 3.16 µM (active). Also, the activity change, negative = inhibition was 10.9% in test [2] and -3.98% in [4]. Also, the activity, negative = inhibition in [5] was -1.28%. Moreover, the Potency entry in test [7], in [8], in test [9], in [11] and in test [12] was “inactive” in each case. Further, the outcome in test [13] was inactive.

As to `CN(C)c1nc(-c2ccccc2C(F)(F)F)nc2ccccc12`, the Potency in [1] is greater than 11.4 µM; in test [3], 0.251 µM (active); in [6], greater than 46 µM; in test [14], greater than 46 µM. The activity change, negative = inhibition was 0.537% in [4] and 37.2% [at 2.29 µM] in test [15]. Besides, in test [5], the activity, negative = inhibition is 7.02%. The Potency entry in test [7], in [8], in [11] and in test [12] was “inactive” each time. In addition, the outcome in [13] was inactive.

Turning to `COc1ccc(CNc2ncncc2-c2ccoc2)c(OC)c1`, the Potency in test [1] was greater than 11.4 µM; in test [6], greater than 46 µM; in test [14], greater than 46 µM; in [11], 14.1 µM (active). Also, the results for the activity change, negative = inhibition in test [2] and in test [4] were -9.49% and 5.94%, respectively. The activity, negative = inhibition in [5] was -9.38%. Also, the Potency result in [7], in test [8] and in test [12] was “inactive” throughout. The outcome in test [13] was inactive.

`CCNc1ncc2nc(-c3cccs3)c(=O)n(C[C@H]3CCCO3)c2n1`: the Potency was greater than 11.4 µM in test [1], 2.51 µM (active) in [3], greater than 9.22 µM in test [6] and greater than 46 µM in test [14]. Moreover, the activity change, negative = inhibition in test [2] was 9.48%; in test [4], 18.7%. In addition, the Potency result in test [7], in [9], in test [11] and in test [12] was “inactive” in each case. Moreover, the outcome in test [13] was inactive.

For the molecule `Cc1cnc(CNc2cc(-c3c(C)noc3C)ncn2)cn1`, the Potency is greater than 11.4 µM in [1], greater than 46 µM in [6] and greater than 46 µM in test [14]. Besides, the activity change, negative = inhibition is 23.4% in [2] and 7.12% in test [4]. Moreover, in test [5], the activity, negative = inhibition is 12.1%. Also, the Potency entry in test [7], in test [8], in test [11] and in test [12] was “inactive” each time. Moreover, in test [13], the outcome was inactive.

Take `COc1ccccc1-c1nccc(NCc2cccnc2)n1`: the Potency in [1] was greater than 11.4 µM; in test [3], 0.2 µM (active); in test [6], greater than 46 µM; in test [14], greater than 46 µM; in test [16] it was 2.51 µM (active); in test [10] it was 3.98 µM (active). Moreover, the activity change, negative = inhibition in [2] is 5.53%; in test [4], 1.48%. Besides, the activity, negative = inhibition in test [5] was 0.0574%. Further, the Potency entry in test [9], in [11] and in [12] was “inactive” throughout. In addition, the activation in test [17] was 4.59%. For the same molecule, in test [13], the result was inactive.

With `COc1ccc(CNc2ccnc(-c3cccnc3)n2)c(OC)c1`, the Potency was greater than 11.4 µM in test [1]; 0.316 µM (active) in test [3]; greater than 46 µM in test [6]; greater than 46 µM in test [14]; 0.631 µM (active) in test [16]; 2 µM (active) in [10]. Further, the activity change, negative = inhibition in test [2] is -5.2%; in test [4], -0.132%. In addition, the activity, negative = inhibition in test [5] is -2.65%. Further, the Potency result in test [8], in test [9], in [11] and in [12] was “inactive” each time. In addition, the result in test [13] was inactive.
